In PubChem BioAssay:

The molecules below were run against Torsin-1A-interacting protein 1 (Homo sapiens) (UniProt Q5JTV8) (assay: LAP1 binders from COS7 cell lysate, primary screen, small-molecule microarray, 635/667 nm fluorescence (AID 1116)). Settings: COS7-hLAP1 lysate binding, 635 nm fluorescence, higher = more signal.
Sequence of Torsin-1A-interacting protein 1 (Homo sapiens) (Q5JTV8 whole entry, looked up): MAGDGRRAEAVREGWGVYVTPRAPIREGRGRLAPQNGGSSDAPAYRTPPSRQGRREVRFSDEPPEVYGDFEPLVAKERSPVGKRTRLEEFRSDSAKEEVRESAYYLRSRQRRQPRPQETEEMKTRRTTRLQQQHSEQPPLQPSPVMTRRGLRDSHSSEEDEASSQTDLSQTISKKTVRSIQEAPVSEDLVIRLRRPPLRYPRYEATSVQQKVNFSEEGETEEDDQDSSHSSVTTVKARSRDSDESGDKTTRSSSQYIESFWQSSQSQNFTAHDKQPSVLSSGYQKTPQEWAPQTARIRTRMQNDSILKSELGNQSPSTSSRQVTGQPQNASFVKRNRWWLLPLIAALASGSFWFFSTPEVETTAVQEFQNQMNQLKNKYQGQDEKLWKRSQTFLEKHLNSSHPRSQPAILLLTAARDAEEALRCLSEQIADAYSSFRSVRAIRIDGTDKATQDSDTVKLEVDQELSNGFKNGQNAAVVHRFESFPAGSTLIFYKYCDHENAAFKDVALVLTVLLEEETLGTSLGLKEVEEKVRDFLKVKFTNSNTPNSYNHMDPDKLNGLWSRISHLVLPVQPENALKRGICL
Work on `COc1cc(C(O)C2C=CC3C(=O)N(C)C(=O)C3N2Nc2ccccc2)cc(OC)c1OC` (stereo not drawn) yielded a composite z-score of 1.3.
`COCCOC(=O)N1C(=O)[C@@]2(c3cc(C#CCCO)ccc31)[C@H](c1ccc(OCCO)cc1)N1[C@H](c3ccccc3)[C@H](c3ccccc3)OC(=O)[C@H]1[C@@H]2C(=O)Nc1nc2ccccc2s1` gave a composite z-score of 1.08.
In the case of `C=CCNC(=O)[C@@H]1[C@H]2C(=O)O[C@H](c3ccccc3)[C@H](c3ccccc3)N2[C@H](c2ccc(OCCO)cc2)[C@@]12C(=O)N(C(=O)OCCOC)c1ccc(C#Cc3ccc(OC)cc3)cc12`, the composite z-score is reported as 0.229.
In the case of `N#Cc1ccc(NN2C(C(O)c3ccc(Br)cc3)C=CC3C(=O)N(c4ccccc4)C(=O)C32)cc1` (stereo not drawn), the composite z-score is reported as 1.14.
`CCCC=C(CCC)[C@@H](NC(=O)C(C)(C)C)c1ccc(C(=O)OC)cc1` gave a composite z-score of 0.321.
Work on `CO[C@H]1O[C@H](CO)[C@@H](OC(=O)Nc2ccc(Br)cc2)[C@@H]2OC(=O)[C@@H](Cc3ccccc3)C/C=C/C[C@H](Cc3ccccc3)C(=O)O[C@@H]12` yielded a composite z-score of 0.325.
`C#CCN(Cc1ccccc1Br)[C@H](/C=C/c1ccccc1)[C@@H](O)Cc1ccccc1` gave a composite z-score of -0.354.
`CCCCCN1CC=CC23O[C@@H]4/C=C\CCCOC(=O)C4[C@H]2C(=O)N(C(C)CO)[C@@H]3C1=O` (stereo partly drawn) gave a composite z-score of -0.111.
With `CCCCCN1CC=CC23O[C@@H]4C=CCCOC(=O)C4[C@H]2C(=O)N(CCCCCCO)[C@@H]3C1=O` (stereo partly drawn) the composite z-score was 0.564.
Work on `NC(=O)[C@@]1(Cc2ccccc2)COC(c2ccc(OCCCO)cc2)=N1` yielded a composite z-score of 0.381.
`COC(=O)[C@@]1(Cc2ccc(OC)cc2)[C@H]2c3cc(C(=O)N4CCCC4)n(CCO)c3C[C@H]2CN1C(=O)c1ccccc1` was tested, and the composite z-score was 1.47.

What follows are molecules tested against Alpha-bungarotoxin (Bungarus multicinctus) (UniProt P60615) (assay: alpha-bungarotoxin binders on microarray, profiling panel, artefact control for SMM control protein annotation, biochemical, small-molecule microarray, Alexa647 label, 635/667 nm fluorescence (AID 1117)). Settings: alpha-BTX-A647 binding fluorescence, higher = more signal.
Sequence of Alpha-bungarotoxin (Bungarus multicinctus) (P60615 whole entry, looked up): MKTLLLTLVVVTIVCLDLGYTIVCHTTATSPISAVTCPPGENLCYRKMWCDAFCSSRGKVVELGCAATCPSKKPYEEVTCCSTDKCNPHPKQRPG
Molecule `O=C(O)[C@@H]1[C@@H]2C(=O)N(c3ccccc3)C(=O)[C@@H]2C[C@@H]1Sc1ccccc1` has a composite z-score of -0.909.
`CCCCN1CC=CC23O[C@@H]4/C=C\CCC(C)OC(=O)C4[C@H]2C(=O)N(CCCO)[C@@H]3C1=O` (stereo partly drawn) was tested, and the composite z-score was -0.566.
Work on `CN(C)C(=O)[C@]1(CCC(=O)OC(C)(C)C)N=C(c2ccc(OCCCO)cc2)O[C@@H]1c1ccccc1CN=[N+]=[N-]` yielded a composite z-score of 1.81.
In the case of `CCCCCC1=C2CNC(C)(C(=O)OC)C=C2C(C)C1=O` (stereo not drawn), the composite z-score is reported as -0.0075.
Work on `CCOC(=O)C[C@H]1[C@H](OC(=O)c2cc3ccccc3oc2=O)[C@@H](NC(=O)c2ccc3ccccc3n2)c2cc(OCCCO)ccc2N1C(=O)Cc1ccc(OC)cc1` yielded a composite z-score of 0.981.
`CS(=O)(=O)CCOC(=O)C1=CC(CCCO)=CC(c2ccc(CN3CCCC3)cc2)N(Cc2sc3ccccc3c2Cl)C=C1C(=O)OCCS(C)(=O)=O` (stereo not drawn) showed a composite z-score of 2.86.
`NC(=O)NCC#Cc1ccc2c(c1)[C@]1(C(=O)N2)[C@H](c2ccccc2OCCO)N2[C@H](c3ccccc3)[C@H](c3ccccc3)OC(=O)[C@H]2[C@@H]1C(=O)NC[C@H](O)c1ccccc1` was tested, and the composite z-score was 1.1.
In the case of `CC(C)N1C(=O)c2ccccc2[C@@H](C(=O)NCCN2CCOCC2)[C@@H]1c1ccc(CO)cc1`, the composite z-score is reported as -1.25.
With `COCCOC(=O)N1C(=O)[C@@]2(c3cc(C#CC4=CCCCC4)ccc31)[C@H](C(=O)Nc1nc3ccccc3s1)[C@H]1C(=O)O[C@H](c3ccccc3)[C@H](c3ccccc3)N1[C@@H]2c1ccc(O)cc1` the composite z-score was 0.42.
`COc1ccc(CCNC(=O)[C@@]2(Sc3ccc(C)cc3)CC(=O)N(Cc3ccccc3C(F)(F)F)[C@@H]2c2ccc(CO)cc2I)cc1` gave a composite z-score of 1.73.
Molecule `COc1ccc([Si](C)(C)[C@H]2[C@H](CC(=O)N3CCC[C@H]3CO)O[C@@]3(C(=O)N(Cc4ccc(N5CCOC5=O)cc4)c4ccccc43)[C@@H]2C)cc1` has a composite z-score of 1.08.
In the case of `COc1cc(OC)c(C(O)C2C=CC3C(=O)N(Cc4ccccc4)C(=O)C3N2n2cnnc2)cc1Br` (stereo not drawn), the composite z-score is reported as 0.871.
Work on `[N-]=[N+]=Nc1ccccc1C[C@@]1(C(=O)N2CCOCC2)N=C(c2ccc(OCCCO)cc2)O[C@@H]1c1ccccc1` yielded a composite z-score of 1.39.
In the case of `Cc1ccc(C(C)CC(O)C2C=CC3C(=O)N(c4ccccc4)C(=O)C3N2Nc2ccccc2)o1` (stereo not drawn), the composite z-score is reported as 1.3.
Work on `CCOC(=O)C[C@H]1[C@H](OC(=O)c2ccc(C(=O)c3ccccc3)cc2)[C@@H](NC(=O)c2ccc(-c3ccccc3)cc2)c2cc(OCCCO)ccc2N1C(=O)Cc1ccc(OC)cc1` yielded a composite z-score of 0.355.
For `CCOC(=O)C1=C[C@@H](C(C)C)N(S(=O)(=O)c2ccc(C)cc2)[C@H]1c1ccc(C(F)(F)F)cc1`, the composite z-score was 1.06.
`C=C[C@H]1C(C(=O)OCC)=CC[C@@H](c2ccccc2)N1S(=O)(=O)c1ccc(C)cc1` gave a composite z-score of 0.621.
